From PubChem BioAssay (Tox21)
Inconclusive results are not listed. Active and inactive are the calls of the source. Unless noted, calls come from the whole dose curve.

Assays:
[1] = Nuclear factor erythroid 2-related factor 2/antioxidant responsive element (Nrf2/ARE) small molecule agonists: qHTS cell viability counter screen in human keratinocytes (AID 1919968; active = well fitted cell-killing curve with a large enough effect in the repeat runs; note: nearly all actives have a fitted effect of over 55% in size; note: potency is the fitted concentration of half-maximal effect)
Outline: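 Parallel cytotoxicity read: KeratinoSens HaCaT cells, compound treatment 23 h, viability by CellTiter-Fluor fluorescence 1 h post-reagent.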

[2] = Nuclear factor erythroid 2-related factor 2/antioxidant responsive element (Nrf2/ARE) small molecule agonists: luciferase reporter gene qHTS assay in human keratinocytes (AID 1919969); note: nearly all actives have a fitted effect of over 35% in size
[3] = biological target: Gonadotropin-releasing hormone receptor (Homo sapiens) (UniProt P30968); assay: Human gonadotropin-releasing hormone receptor (GnRHR) small molecule agonists, calcium flux assay in GnRHR-HEK293 cells (AID 1920063); note: nearly all actives have a fitted effect of over 35% in size; note: potency is the fitted concentration of half-maximal effect
Gonadotropin-releasing hormone receptor (Homo sapiens), sequence (P30968 whole entry, looked up): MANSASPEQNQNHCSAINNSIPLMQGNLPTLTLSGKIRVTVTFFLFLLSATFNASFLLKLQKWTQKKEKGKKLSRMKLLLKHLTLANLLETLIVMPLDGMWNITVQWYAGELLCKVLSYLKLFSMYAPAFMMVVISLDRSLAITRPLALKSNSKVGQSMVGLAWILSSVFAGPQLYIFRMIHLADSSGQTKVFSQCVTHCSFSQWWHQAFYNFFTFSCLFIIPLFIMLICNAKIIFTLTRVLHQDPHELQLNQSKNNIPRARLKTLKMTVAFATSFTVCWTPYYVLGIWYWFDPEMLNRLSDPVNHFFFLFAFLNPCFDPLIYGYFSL
Outline: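 Calcium flux, agonist mode, human GnRHR stably integrated in HEK293; dye 1 h at 37 C before compound; Ex/Em=480/540 kinetic read, 3 min; 15 concentrations, triplicate.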

[4] = G protein-coupled receptor (GPCR) small molecule agonists, calcium flux assay: HEK293 wild type cell line counter screen (AID 1920065)
Outline: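 Non-specific calcium responders were flagged by adding DMSO-dissolved compounds to dye-loaded cells and reading 480/540 nm fluorescence each second for 3 min; ATP served as positive control.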

[5] = p53 small molecule agonists, cell-based qHTS assay with human liver microsomes (AID 1963577)
Outline: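 Fluorescence of the beta-lactamase reporter in p53RE-bla cells, detected with LiveBLAzer substrate (2 h, room temperature, dark), served as the read-out after 16 h compound exposure at 37 C with human liver microsomes and NADPH, each 0.5 mg/mL final.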

[6] = p53 small molecule agonists, cell-based qHTS assay with rat liver microsomes (AID 1963578)
Outline: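 Cells carrying a p53 response element–beta-lactamase reporter were plated and rested 5 h, then dosed with compound in DMSO plus rat liver microsomes and NADPH, each at 0.5 mg/mL final. After 16 h at 37 C, LiveBLAzer substrate was added for 2 h.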

[7] = p53 small molecule agonists, cell-based qHTS assay with human liver microsomes: qHTS cell viability counter screen (AID 1963579); note: nearly all actives have a fitted effect of over 45% in size; note: potency is the fitted concentration of half-maximal effect
Outline: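 Cytotoxicity counter screen: p53RE-bla, 4,000 cells/well; 5 h settle, 37 C/5% CO2; cpd + HLM 0.5 mg/mL + NADPH 0.5 mg/mL (final); 16 h, 37 C; CellTiter-Glo, 30 min RT, luminescence.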

[8] = p53 small molecule agonists, cell-based qHTS assay with rat liver microsomes: qHTS cell viability counter screen (AID 1963580); note: nearly all actives have a fitted effect of over 45% in size
Outline: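 Rat liver microsome (0.5 mg/mL final) and NADPH (0.5 mg/mL final) co-incubation with compounds for 16 h at 37 C on HCT-116 p53RE-bla cells; cytotoxicity taken from intracellular ATP luminescence.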

[9] = p53 small molecule agonists, cell-based qHTS assay: qHTS cell viability counter screen (AID 1963581); note: nearly all actives have a fitted effect of over 45% in size
Outline: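 Multiplexed with the reporter read, a CellTiter-Glo step (30 min, room temperature) gauges ATP-based viability of HCT-116 p53RE-bla cells after 16 h compound incubation at 37 C.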

[10] = p53 small molecule agonists, cell-based qHTS assay (AID 1963582; active = well fitted activation curve with a large enough effect in the signal ratio in the repeat runs, not every such curve was filed as active; the % refers to the signal ratio)
Outline: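 Beta-lactamase reporter cells (p53RE-bla) treated with compounds for 16 h at 37 C; FRET substrate, 2 h, room temperature; fluorescence intensity.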

[11] = biological target: 5-hydroxytryptamine receptor 2A (Homo sapiens) (UniProt P28223); assay: 5-hydroxytryptamine receptor 2A (HTR2A) small molecule antagonists, cell-based qHTS assay (AID 1963586); note: nearly all actives have a fitted effect of over 45% in size
5-hydroxytryptamine receptor 2A (Homo sapiens), sequence (P28223 whole entry, looked up): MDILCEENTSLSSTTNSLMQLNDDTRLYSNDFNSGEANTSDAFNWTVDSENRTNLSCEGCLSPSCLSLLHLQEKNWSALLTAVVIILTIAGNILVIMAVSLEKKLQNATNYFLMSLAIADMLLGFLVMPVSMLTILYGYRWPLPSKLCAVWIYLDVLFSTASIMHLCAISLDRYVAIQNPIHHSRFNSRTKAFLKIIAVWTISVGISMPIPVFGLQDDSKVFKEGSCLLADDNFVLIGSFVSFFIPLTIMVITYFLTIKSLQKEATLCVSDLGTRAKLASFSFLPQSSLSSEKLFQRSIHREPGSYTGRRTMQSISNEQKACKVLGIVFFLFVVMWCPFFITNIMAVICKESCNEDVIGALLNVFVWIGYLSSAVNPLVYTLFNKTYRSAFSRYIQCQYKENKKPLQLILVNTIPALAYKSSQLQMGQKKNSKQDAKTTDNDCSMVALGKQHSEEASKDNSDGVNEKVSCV
Outline: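 CHO cells stably expressing human HTR2A were plated for 18 h at 37 C, then loaded with calcium dye for 1 h. Compounds were preincubated 5 min at room temperature before DOI (4 nM solution) was added. Kinetic fluorescence was read for 3 min.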

[12] = biological target: 5-hydroxytryptamine receptor 2A (Homo sapiens) (UniProt P28223); assay: 5-hydroxytryptamine receptor 2A (HTR2A) small molecule agonists, cell-based qHTS assay (AID 1963587); note: nearly all actives have a fitted effect of over 30% in size; note: potency is the fitted concentration of half-maximal effect
Outline: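 Kinetic calcium-flux fluorescence (2 min, 1 sec intervals) after compound addition in agonist mode. HTR2A-CHO cells were cultured 18 h, then dye-loaded 1 h at 37 C.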

[13] = biological target: Muscarinic acetylcholine receptor M1 (Homo sapiens) (UniProt P11229); assay: Cholinergic receptor muscarinic 1 (CHRM1) small molecule antagonists, cell-based qHTS assay (AID 1963588); note: nearly all actives have a fitted effect of over 40% in size
Muscarinic acetylcholine receptor M1 (Homo sapiens), sequence (P11229 whole entry, looked up): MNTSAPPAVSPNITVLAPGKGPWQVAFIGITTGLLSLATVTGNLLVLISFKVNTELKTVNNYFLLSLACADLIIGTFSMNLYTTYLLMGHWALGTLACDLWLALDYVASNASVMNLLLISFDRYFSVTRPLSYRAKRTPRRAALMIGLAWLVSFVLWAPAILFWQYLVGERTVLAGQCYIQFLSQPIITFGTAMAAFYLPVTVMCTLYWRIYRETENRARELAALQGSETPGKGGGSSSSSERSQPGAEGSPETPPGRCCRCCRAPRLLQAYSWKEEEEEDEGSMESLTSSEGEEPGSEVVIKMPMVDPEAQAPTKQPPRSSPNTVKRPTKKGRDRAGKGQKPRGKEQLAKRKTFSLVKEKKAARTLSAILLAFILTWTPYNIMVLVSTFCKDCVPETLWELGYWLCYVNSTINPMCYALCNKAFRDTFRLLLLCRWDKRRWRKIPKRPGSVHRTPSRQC
Outline: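 Compounds were tested at 15 concentrations in three independent runs. Dye-loaded CHRM1-CHO cells were exposed 5 min at room temperature before stimulation by acetylcholine added at 50nM. Intracellular calcium was read kinetically on FDSS for 3 min.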

[14] = biological target: Muscarinic acetylcholine receptor M1 (Homo sapiens) (UniProt P11229); assay: Cholinergic receptor muscarinic 1 (CHRM1) small molecule agonists, cell-based qHTS assay (AID 1963589); note: nearly all actives have a fitted effect of over 35% in size
Outline: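 qHTS, 15-point titration, 3 independent runs: compounds pin-transferred onto dye-loaded CHRM1-CHO cells (human M1), calcium fluorescence followed every second to detect agonism.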

[15] = cAMP Responsive Elements (CRE) small molecule agonists, cell-based qHTS assay (AID 1963590)
Outline: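 Quantitative HTS for CRE agonists: HEK 293T CRE-bla cells, overnight plating, 3 h compound incubation at 37 C/5% CO2, then 2 h room-temperature LiveBLAzer B/G FRET substrate loading.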

[16] = biological target: Beta-2 adrenergic receptor (Homo sapiens) (UniProt P07550); assay: Adrenergic beta2 receptor (ADRB2) small molecule antagonists, cell-based qHTS assay (AID 1963592); note: series mostly up to about 92 µM; nearly all actives have a fitted effect of over 50% in size
Beta-2 adrenergic receptor (Homo sapiens), sequence (P07550 whole entry, looked up): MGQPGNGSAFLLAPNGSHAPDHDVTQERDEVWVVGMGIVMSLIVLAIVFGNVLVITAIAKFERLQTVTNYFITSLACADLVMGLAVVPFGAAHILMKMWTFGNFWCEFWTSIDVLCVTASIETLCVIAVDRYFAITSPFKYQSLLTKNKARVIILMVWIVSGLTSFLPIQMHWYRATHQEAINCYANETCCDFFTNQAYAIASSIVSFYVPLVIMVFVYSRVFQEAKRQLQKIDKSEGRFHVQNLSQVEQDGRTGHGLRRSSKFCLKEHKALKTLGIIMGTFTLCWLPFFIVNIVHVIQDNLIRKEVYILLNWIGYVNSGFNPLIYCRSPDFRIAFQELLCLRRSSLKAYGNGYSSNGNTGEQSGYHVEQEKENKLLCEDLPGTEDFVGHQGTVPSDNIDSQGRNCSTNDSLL
Outline: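 Assay format: CHO-ADRB2 cells, 18-20hr seeding at 37C/5% CO2, then compound plus 1nM isoproterenol agonist mix for 0.5hr RT. Homogeneous time-resolved fluorescence cAMP detection after 1hr, expressed as 665/615 nm ratio.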

[17] = biological target: D(2) dopamine receptor (Homo sapiens) (UniProt P14416); assay: Dopamine D2 receptor (DRD2) small molecule agonists, cell-based qHTS assay (AID 1963594); note: nearly all actives have a fitted effect of over 35% in size
D(2) dopamine receptor (Homo sapiens), sequence (P14416 whole entry, looked up): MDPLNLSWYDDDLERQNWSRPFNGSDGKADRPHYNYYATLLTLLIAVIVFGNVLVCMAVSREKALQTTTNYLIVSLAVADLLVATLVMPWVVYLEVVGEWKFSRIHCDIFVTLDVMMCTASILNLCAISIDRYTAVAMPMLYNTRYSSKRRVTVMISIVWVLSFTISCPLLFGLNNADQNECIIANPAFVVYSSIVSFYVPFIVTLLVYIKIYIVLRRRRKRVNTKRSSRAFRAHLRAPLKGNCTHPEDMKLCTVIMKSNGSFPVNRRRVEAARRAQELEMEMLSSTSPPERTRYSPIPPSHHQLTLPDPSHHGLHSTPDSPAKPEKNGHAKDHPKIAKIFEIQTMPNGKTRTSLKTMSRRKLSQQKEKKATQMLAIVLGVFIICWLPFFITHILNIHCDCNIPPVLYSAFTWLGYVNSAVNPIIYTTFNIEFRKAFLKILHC
Outline: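 cAMP accumulation in DRD2-HEK293 cells measured by HTRF after 1 h detection; compounds added 10 min before NKH477 (200nM […]) forskolin-analogue stimulation, 30 min at room temperature, with Ro20-1724 present at 0.1 mM final.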

[18] = biological target: D(2) dopamine receptor (Homo sapiens) (UniProt P14416); assay: Dopamine D2 receptor (DRD2) small molecule antagonists, cell-based qHTS assay (AID 1963595; active = well fitted inhibition curve with a large enough effect in the signal ratio in the repeat runs, with a control signal flat; the % refers to the signal ratio)
Outline: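 Cells were plated and grown for 24 h at 37 °C. Ro20-1724 (0.1 mM final) went in first, then compound for 10 min. NKH477 (200 nM) with quinpirole (12 nM) followed for 30 min at RT, then HTRF detection reagents for 1 h.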

[19] = cAMP Responsive Elements (CRE) small molecule antagonists, cell-based qHTS assay (AID 1963591; active = well fitted inhibition curve with a large enough effect in the signal ratio in the repeat runs, not every such curve was filed as active; the % refers to the signal ratio)
Outline: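 Fluorescence intensity from cleaved LiveBLAzer B/G substrate (2 h, room temperature) quantified CRE-bla activity in HEK 293T cells exposed 3 h to compound with 0.25 uM final NKH477.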
% is set by controls: 0 for no effect and ±100 for the full control effect.

CCCCCCCCCCCCC
inactive: Potency [1] | Potency [2] | Potency [3] | outcome [4] | Potency [5] | Potency [6] | Potency [7] | Potency [8] | Potency [9] | Potency [10] | Potency [11] | Potency [12] | Potency [13] | Potency [14] | Potency [15] | Potency [16] | Potency [17] | Potency [18]

CC[N+](CC)(CC)Cc1ccccc1
inactive: Potency [1] | Potency [2] | Potency [3] | outcome [4] | Potency [5] | Potency [6] | Potency [7] | Potency [8] | Potency [9] | Potency [10] | Potency [11] | Potency [12] | Potency [13] | Potency [14] | Potency [15] | Potency [19] | Potency [16] | Potency [17]

CCCCN1C=CN(C)C1
inactive: activity change, negative = cytotoxicity [1] 3.2% [at 19 µM] | activity, positive = activation [2] 5.6% [at 19 µM] | activity change [3] 1.08% [at 11.8 µM, active compounds read high] | activation [4] 0.0752% [at 11.8 µM] | activation [5] -0.103% [at 13.5 µM] | activation [6] 0.456% [at 13.6 µM] | activity change, negative = cytotoxicity [7] -6.5% [at 13.5 µM] | activity change, negative = cytotoxicity [8] 1.05% [at 13.5 µM] | activity change, negative = cytotoxicity [9] -5.52% [at 13.5 µM] | activation [10] -0.772% [at 13.5 µM] | activity, negative = inhibition [11] -10.9% [at 12.7 µM] | activation [12] 7.66% [at 15.9 µM] | activation [14] 4.26% [at 15.8 µM] | activation [15] -0.578% [at 19 µM] | activity change, negative = inhibition [19] -0.722% [at 18.9 µM] | activity change, negative = inhibition [16] 3.2% [at 19 µM] | activation [17] 0.42% [at 19 µM] | activity change, negative = inhibition [18] 2.35% [at 18.9 µM]

COc1cc2c(cc1OC)C(C(C(=O)N(CCc1ccc(OC)c(OC)c1OC)CCc1ccc(OC)c(OC)c1OC)c1ccccc1)=NCC2 (stereo not given)
active: Potency [12] 12 µM
inactive: Potency [1] | Potency [2] | Potency [3] | outcome [4] | Potency [5] | Potency [6] | Potency [7] | Potency [8] | Potency [9] | Potency [10] | Potency [11] | Potency [13] | Potency [17]

CCCCCCCCCCCCCCCCOS(=O)(=O)O
inactive: Potency [1] | Potency [2] | Potency [3] | outcome [4] | Potency [5] | Potency [6] | Potency [7] | Potency [8] | Potency [9] | Potency [10] | Potency [13] | Potency [14] | Potency [15] | Potency [19] | Potency [16] | Potency [17] | Potency [18]

ClC(Cl)(Br)Br
inactive: Potency [1] | Potency [2] | Potency [3] | outcome [4] | Potency [5] | Potency [6] | Potency [7] | Potency [8] | Potency [9] | Potency [11] | Potency [12] | Potency [13] | Potency [14] | Potency [15] | Potency [19] | Potency [17] | Potency [18]

COc1ccc(/C=C/S(=O)(=O)NC(=O)c2ccc(C)cc2Cl)cc1
inactive: Potency [1] | Potency [2] | Potency [3] | outcome [4] | Potency [5] | Potency [6] | Potency [7] | Potency [11] | Potency [12] | Potency [13] | Potency [14] | Potency [15] | Potency [16] | Potency [17] | Potency [18]

Cc1ccc(OC(=O)c2ccccc2O)cc1
inactive: Potency [1] | Potency [2] | Potency [3] | outcome [4] | Potency [5] | Potency [6] | Potency [7] | Potency [8] | Potency [10] | Potency [11] | Potency [12] | Potency [13] | Potency [14] | Potency [16] | Potency [17] | Potency [18]

O=C(Oc1ccccc1)c1ccccc1C(=O)Oc1ccccc1
inactive: Potency [1] | Potency [2] | Potency [3] | outcome [4] | Potency [5] | Potency [6] | Potency [7] | Potency [8] | Potency [10] | Potency [12] | Potency [13] | Potency [14] | Potency [19] | Potency [16] | Potency [17]

C/C(=N\[Si](C)(C)C)O[Si](C)(C)C
inactive: Potency [1] | Potency [2] | Potency [3] | outcome [4] | Potency [5] | Potency [6] | Potency [7] | Potency [8] | Potency [11] | Potency [12] | Potency [13] | Potency [14] | Potency [15] | Potency [19] | Potency [16] | Potency [17] | Potency [18]

CC1=C2[C@H](/C=C(\C)C(=O)O)CC[C@@H](C)[C@H]2CC1
active: Potency [1] 44.9 µM | Potency [7] 29.9 µM
inactive: Potency [2] | Potency [3] | outcome [4] | Potency [5] | Potency [6] | Potency [8] | Potency [10] | Potency [11] | Potency [12] | Potency [14] | Potency [16] | Potency [17] | Potency [18]

CC(=O)CC(=O)OC(C)(C)C
inactive: Potency [1] | Potency [2] | Potency [3] | outcome [4] | Potency [5] | Potency [6] | Potency [7] | Potency [8] | Potency [9] | Potency [12] | Potency [13] | Potency [15] | Potency [19] | Potency [16] | Potency [17] | Potency [18]

Cc1nc(-c2ccc(Cl)cc2)oc1COC(C)(C)C(=O)O
inactive: Potency [1] | Potency [2] | Potency [3] | outcome [4] | Potency [5] | Potency [6] | Potency [8] | Potency [9] | Potency [10] | Potency [11] | Potency [12] | Potency [13] | Potency [14] | Potency [19] | Potency [16] | Potency [17] | Potency [18]

CC(COC(C)(C)C)OCCCO (stereo not given)
inactive: Potency [1] | Potency [2] | Potency [3] | outcome [4] | Potency [5] | Potency [6] | Potency [8] | Potency [9] | Potency [10] | Potency [11] | Potency [12] | Potency [13] | Potency [14] | Potency [15] | Potency [16] | Potency [17] | Potency [18]

CCCCCCCCCCCCCC[n+]1ccccc1
active: Potency [1] 27.3 µM | Potency [3] 34.7 µM | Potency [7] 32.4 µM
inactive: Potency [2] | outcome [4] | Potency [5] | Potency [6] | Potency [16] | Potency [17] | Potency [18]
